# Measurements as given in PubChem BioAssay AID1159580 (chemical genetic matrix, 2015).
# Among all 5,500 compounds or so, about 2,000 (36%) were called active. Not shown: some 18% with an inconclusive outcome. The list shows a part of the results. Unmarked numbers belong to inactive results. Cut-off read from the data, not from the text of the source: active = normalized growth mostly below about 0.91 (no sharp cut-off); inconclusive = no clear call, values can overlap the other calls; inactive = mostly above about 0.92.
# Assay: chemical genetic growth profiling, strain panel (AID 1159580);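 note: tested at 20 µM; growth read once vehicle control cultures reached saturation at 30 °C; 1 = growth at the plate median or of vehicle wells; lower values mean less growth of the strain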
# Conditions: growth OD
smiles,measurement,setting,value
COc1cc(O)c(C(=O)O)c(O)c1,normalized growth,"S. cerevisiae deletion strains, locus YJR075W, strain HOC1, hits give low values",1
same,normalized growth,"S. cerevisiae deletion strains, locus YKL009W, strain mrt4, hits give low values",1.01
same,normalized growth,"S. cerevisiae deletion strains, locus YKL068W, hits give low values",0.954
same,normalized growth,"S. cerevisiae deletion strains, locus YKL085W, strain MDH1 (second series), hits give low values",0.961
same,normalized growth,"S. cerevisiae deletion strains, locus YKL085W, strain MDH1, hits give low values",0.961
same,normalized growth,"S. cerevisiae deletion strains, locus YKL160W, strain elf1, hits give low values",1
same,normalized growth,"S. cerevisiae deletion strains, locus YKL190W, strain CNB1, hits give low values",1.01
same,normalized growth,"S. cerevisiae deletion strains, locus YKR001C, strain vps1, hits give low values",1.02
same,normalized growth,"S. cerevisiae deletion strains, locus YKR026C, strain gcn3, hits give low values",0.986
same,normalized growth,"S. cerevisiae deletion strains, locus YKR091W, strain srl3, hits give low values",0.991
same,normalized growth,"S. cerevisiae deletion strains, locus YLL001W, strain dnm1, hits give low values",0.981
same,normalized growth,"S. cerevisiae deletion strains, locus YLL026W, hits give low values",1
same,normalized growth,"S. cerevisiae deletion strains, locus YLL041C, strain sdh2, hits give low values",0.986
same,normalized growth,"S. cerevisiae deletion strains, locus YLR027C, strain aat2, hits give low values",0.983
same,normalized growth,"S. cerevisiae deletion strains, locus YLR039C, strain RIC1, hits give low values",1.06
same,normalized growth,"S. cerevisiae deletion strains, locus YLR058C, strain SHM2, hits give low values",1
same,normalized growth,"S. cerevisiae deletion strains, locus YLR102C, strain apc9, hits give low values",0.997
same,normalized growth,"S. cerevisiae deletion strains, locus YLR113W, strain HOG1, hits give low values",0.83 (active)
same,normalized growth,"S. cerevisiae deletion strains, locus YLR221C, strain rsa3, hits give low values",1
same,normalized growth,"S. cerevisiae deletion strains, locus YLR258W, strain gsy2, hits give low values",0.998
same,normalized growth,"S. cerevisiae deletion strains, locus YLR262C, strain YPT6 (second series), hits give low values",1.02
same,normalized growth,"S. cerevisiae deletion strains, locus YLR262C, strain YPT6, hits give low values",1.02
same,normalized growth,"S. cerevisiae deletion strains, locus YLR268W, strain sec22, hits give low values",0.995
same,normalized growth,"S. cerevisiae deletion strains, locus YLR320W, strain mms22, hits give low values",1.01
same,normalized growth,"S. cerevisiae deletion strains, locus YLR330W, strain CHS5, hits give low values",0.991
same,normalized growth,"S. cerevisiae deletion strains, locus YLR342W, strain FKS1 (second series), hits give low values",1.06
same,normalized growth,"S. cerevisiae deletion strains, locus YLR342W, strain FKS1, hits give low values",0.99
same,normalized growth,"S. cerevisiae deletion strains, locus YLR357W, strain rsc2, hits give low values",1.01
same,normalized growth,"S. cerevisiae deletion strains, locus YLR370C, strain arc18, hits give low values",0.99
same,normalized growth,"S. cerevisiae deletion strains, locus YLR371W, strain rom2, hits give low values",0.999
same,normalized growth,"S. cerevisiae deletion strains, locus YLR384C, strain iki3, hits give low values",0.985
same,normalized growth,"S. cerevisiae deletion strains, locus YLR418C, strain cdc73, hits give low values",1.01
same,normalized growth,"S. cerevisiae deletion strains, locus YML016C, strain PPZ1, hits give low values",0.999
same,normalized growth,"S. cerevisiae deletion strains, locus YML032C, strain rad52, hits give low values",1.04
same,normalized growth,"S. cerevisiae deletion strains, locus YML120C, strain ndi1, hits give low values",0.998
same,normalized growth,"S. cerevisiae deletion strains, locus YML124C, strain tub3, hits give low values",0.992
same,normalized growth,"S. cerevisiae deletion strains, locus YMR058W, strain fet3, hits give low values",0.999
same,normalized growth,"S. cerevisiae deletion strains, locus YMR078C, strain ctf18, hits give low values",1.01
same,normalized growth,"S. cerevisiae deletion strains, locus YMR125W, strain sto1, hits give low values",0.973
same,normalized growth,"S. cerevisiae deletion strains, locus YMR129W, hits give low values",0.986
same,normalized growth,"S. cerevisiae deletion strains, locus YMR205C, strain PFK2, hits give low values",1.01
same,normalized growth,"S. cerevisiae deletion strains, locus YMR223W, strain ubp8, hits give low values",1.03
same,normalized growth,"S. cerevisiae deletion strains, locus YMR231W, strain pep5, hits give low values",0.984
same,normalized growth,"S. cerevisiae deletion strains, locus YMR263W, strain SAP30, hits give low values",1
same,normalized growth,"S. cerevisiae deletion strains, locus YMR307W, strain GAS1, hits give low values",1.03
same,normalized growth,"S. cerevisiae deletion strains, locus YNL067W, strain RPL9B, hits give low values",1
same,normalized growth,"S. cerevisiae deletion strains, locus YNL071W, strain lat1, hits give low values",0.99
same,normalized growth,"S. cerevisiae deletion strains, locus YNL128W, strain TEP1, hits give low values",1
same,normalized growth,"S. cerevisiae deletion strains, locus YNL153C, strain GIM3, hits give low values",0.998
same,normalized growth,"S. cerevisiae deletion strains, locus YNL183C, strain NPR1, hits give low values",0.84
same,normalized growth,"S. cerevisiae deletion strains, locus YNL209W, strain ssb2, hits give low values",0.981
same,normalized growth,"S. cerevisiae deletion strains, locus YNL233W, strain BNI4, hits give low values",1.01
same,normalized growth,"S. cerevisiae deletion strains, locus YNL248C, strain rpa49, hits give low values",0.992
same,normalized growth,"S. cerevisiae deletion strains, locus YNL250W, strain rad50, hits give low values",0.97
same,normalized growth,"S. cerevisiae deletion strains, locus YNL271C, strain bni1, hits give low values",0.945
same,normalized growth,"S. cerevisiae deletion strains, locus YNL298W, strain CLA4, hits give low values",0.977
same,normalized growth,"S. cerevisiae deletion strains, locus YNL307C, strain MCK1, hits give low values",1.02
same,normalized growth,"S. cerevisiae deletion strains, locus YNL322C, strain KRE1 (second series), hits give low values",0.972
same,normalized growth,"S. cerevisiae deletion strains, locus YNL322C, strain KRE1, hits give low values",0.99
same,normalized growth,"S. cerevisiae deletion strains, locus YNR049C, strain mso1, hits give low values",0.98
same,normalized growth,"S. cerevisiae deletion strains, locus YNR052C, strain pop2, hits give low values",1.02
same,normalized growth,"S. cerevisiae deletion strains, locus YOL006C, strain TOP1, hits give low values",1.04
same,normalized growth,"S. cerevisiae deletion strains, locus YOL012C, strain htz1",0.943
same,normalized growth,"S. cerevisiae deletion strains, locus YOL147C, strain pex11, hits give low values",1
same,normalized growth,"S. cerevisiae deletion strains, locus YOR001W, strain rrp6, hits give low values",0.999
same,normalized growth,"S. cerevisiae deletion strains, locus YOR061W, strain CKA2, hits give low values",1.01
same,normalized growth,"S. cerevisiae deletion strains, locus YOR069W, strain VPS5, hits give low values",0.993
same,normalized growth,"S. cerevisiae deletion strains, locus YOR070C, strain gyp1, hits give low values",0.994
same,normalized growth,"S. cerevisiae deletion strains, locus YOR080W, strain dia2, hits give low values",1
same,normalized growth,"S. cerevisiae deletion strains, locus YOR083W, strain WHI5, hits give low values",1.01
same,normalized growth,"S. cerevisiae deletion strains, locus YOR106W, strain vam3, hits give low values",1.01
same,normalized growth,"S. cerevisiae deletion strains, locus YOR136W, strain idh2, hits give low values",1.03
same,normalized growth,"S. cerevisiae deletion strains, locus YOR144C, strain elg1, hits give low values",1
same,normalized growth,"S. cerevisiae deletion strains, locus YOR184W, strain ser1, hits give low values",1.04
same,normalized growth,"S. cerevisiae deletion strains, locus YOR231W, strain MKK1, hits give low values",0.885
same,normalized growth,"S. cerevisiae deletion strains, locus YOR265W, strain rbl2, hits give low values",0.997
same,normalized growth,"S. cerevisiae deletion strains, locus YOR270C, strain vph1, hits give low values",1.02
same,normalized growth,"S. cerevisiae deletion strains, locus YOR290C, strain snf2, hits give low values",1.01
same,normalized growth,"S. cerevisiae deletion strains, locus YOR316C, strain cot1, hits give low values",1
same,normalized growth,"S. cerevisiae deletion strains, locus YPL051W, strain arl3, hits give low values",0.986
same,normalized growth,"S. cerevisiae deletion strains, locus YPL055C, strain LGE1, hits give low values",1.01
same,normalized growth,"S. cerevisiae deletion strains, locus YPL078C, strain atp4, hits give low values",0.992
same,normalized growth,"S. cerevisiae deletion strains, locus YPL106C, strain sse1, hits give low values",0.982
same,normalized growth,"S. cerevisiae deletion strains, locus YPL240C, strain hsp82, hits give low values",1
same,normalized growth,"S. cerevisiae deletion strains, locus YPL241C, strain CIN2, hits give low values",0.997
same,normalized growth,"S. cerevisiae deletion strains, locus YPL256C, strain CLN2, hits give low values",0.824 (active)
same,normalized growth,"S. cerevisiae deletion strains, locus YPR119W, strain clb2, hits give low values",0.987
same,normalized growth,"S. cerevisiae deletion strains, locus YPR141C, strain kar3, hits give low values",0.968
same,normalized growth,"S. cerevisiae deletion strains, locus YPR163C, strain tif3, hits give low values",1.01
same,normalized growth,"S. cerevisiae deletion strains, locus YPR167C, strain met16, hits give low values",1
same,normalized growth,"S. cerevisiae deletion strains, strain wtn01, hits give low values",1.01
same,normalized growth,"S. cerevisiae strains, strain wild type, hits give low values",1
